From ChEMBL document CHEMBL3988442, “University of Dundee, Small-Polar-MMV Screening Library” (2021)
About 900 (1.7%) of roughly 53,000 compounds showed an effect of 50% or more. The sample holds strong results, similar compounds and a random draw of the others, so the mix is not that of the screen.

What follows are compounds tested on Mycobacterium tuberculosis (assay: Cornell - Phenotypic assay to identify agents that inhibit growth of Mycobacterium tuberculosis). Conditions: 10 mM as filed; unlikely as a test dose.
Type: functional
Parameters: scale not given: direction of the effect not stated beside the values

SMILES	Percent Effect [%]
c1ccc(CN2CCC(CCNc3ncnc4c3CCNCC4)C2)cc1 (stereo not given)	21.24
CCN(CC)C(=O)Nc1ccc(N2CCSCC2)cc1C	107.3
COC(=O)Nc1cccc(C(=O)N(C)Cc2cccc(O)c2)c1	16.47
CCCc1cncnc1N1CCC(NCc2cc3ccccc3[nH]2)CC1	109.8
O=C(O)c1nnn(-c2ccc(F)c(F)c2)c1-c1ccncc1	8.364
CN1CCCN(CC(CC(=O)Nc2ccc(Cl)cc2)C(=O)O)CC1 (stereo not given)	27.51
Cc1nn(C)c2c(=O)n(CC(=O)NCc3ccc(N(C)C)cc3)ccc12	96.11
CCN1c2ccc(-c3cncn3CC(=O)NC(C)(C)C)cc2CC1C.Cl (stereo not given)	-3.554
Cc1c[nH]nc1C1CCCN1Cc1ccncc1 (stereo not given)	14.55
CC(=O)N1CCN(Cc2ccc(OCc3nccn3C)cc2)CC1	-16.77
O=S(=O)(NCCNc1cc(-n2cccc2)ncn1)c1cccs1	51.47
Cc1nc(-c2ccccc2)nc2c1CCN(Cc1nccn1C)CC2	6.349
CCCN1CCN(C(=O)Nc2ccccc2Cl)[C@H]2CS(=O)(=O)C[C@H]21	2.165
Cc1cccc(OCCN2CCC(c3ccnn3CCO)CC2)c1	-13.34
CC(NC(=O)c1cn(CCC2CCCCC2)nn1)c1cnn(C)c1 (stereo not given)	-6.193
COc1nccnc1-c1cc(NC2CCCC2)nc2[nH]ccc12	101.6
CNc1[nH]nc(N)c1NC(=O)c1ccccc1	107.3
O=C(c1cccnc1)N1CCc2[nH]nc(Nc3ccccc3)c2C1	46.76
CN(C)Cc1cnc(C2CN(C(=O)c3ccccc3Cl)CCO2)[nH]1 (stereo not given)	-0.6177
COCCC(=O)NCc1ccc(-c2ccccc2C(=O)O)cn1	57.39
Cc1nc(NCC2CCOCC2)cc(C2CCN2S(C)(=O)=O)n1 (stereo not given)	10.58
OCC1CN(Cc2nc(C(F)(F)F)cs2)c2ccccc2O1 (stereo not given)	105.7
CO[C@@H]1CN(C)S(=O)(=O)[C@@]12CCN(Cc1ccccc1)C2	9.469
COCCCNCc1cc(O)c2cc(C)cc(C)c2n1	3.207
Cc1oc(C)c(C(=O)NS(=O)(=O)c2ccc3c(c2)OCCO3)c1Br	6.395
Cn1cc(CN(Cc2ccccc2)CC(O)c2cccs2)cn1 (stereo not given)	103.2
COC(=O)CC(c1ccc(OC)c(OC)c1OC)c1c(O)n[nH]c1C (stereo not given)	39.76

SMILES	Percent Effect [%]
Cc1ccc(NC(=O)CNc2cccc(C(N)=O)c2C)c(C)c1	-29.06
Cc1cc2nc(C(C)C)cc(N3CCC(N(C)C)C3)n2n1 (stereo not given)	32.15
N#Cc1ccc(N2CCC3(CC2)CC(OCc2cccnc2)CO3)cc1.O=C(O)C(F)(F)F (stereo not given)	25.8
COCCn1c(CN2CCCO2)cnc1S(=O)(=O)CC1CCCCC1	19.4
CC(C)c1noc(CN2CCN(C(=O)c3cc(Cl)ccc3F)CC2)n1	34.44
COC(=O)C1CCN(C(=O)c2ccc(N(C)S(C)(=O)=O)c(C)c2)CC1	-22.29
COC(=O)CNC(=O)CCCn1cnc2ccccc2c1=O	3.303
CCCc1nc(N2CCCCCC2)c2c(n1)c(C)nn2CC	68.4
Nc1cc(-c2nccnc2N2CCCC2)c2cc[nH]c2n1	-1.136
O=C(COc1ccc2c(c1)CCC2)N1CCCC(n2cccn2)C1 (stereo not given)	-23.81
COC(=O)C(C)NC(=O)CSCc1nc(O)c2cc(C(C)C)sc2n1 (stereo not given)	10.11
CN(C)c1cc2c(nn1)CCN(C(=O)C1Cc3ccccc3S1)C2 (stereo not given)	54.31
Cc1c(-c2nc3cc(S(=O)(=O)N4CCCC4)ccc3n2C)cnn1C	-4.812
Cc1nc2sccn2c1CNC1(c2ccccc2F)CCCC1.O=C(O)CC(O)(CC(=O)O)C(=O)O	21.81
CCN(CC)c1ccc(NS(=O)(=O)c2cccnc2)cn1	24.54
Cc1ccc(-c2noc(CN3CC(n4cc(C)cn4)C3)n2)cc1	41.03
Cc1cc(NCc2cccc(C#N)c2)ccc1Br	50.78
Cc1ccc(F)cc1C(=O)N1CCOCC12CCCC2	20.33
CN(C(=O)Cn1nc(-c2ccccc2F)ccc1=O)C1CCS(=O)(=O)C1 (stereo not given)	18.26
Br.Cc1ccc(C(=O)CN(C2=NCCCCC2)c2ccccc2)cc1	29.09
COc1cccc(-c2cc(C(=O)N3N=C(C)CC3(O)C(F)(F)F)[nH]n2)c1 (stereo not given)	58.69
COc1cccc(S(=O)(=O)NC(=O)CCC2CCCC2)c1	12.89
Cc1cnc(N2CCC3(CC(=O)N(Cc4csc(C)n4)C3)C2)nc1.O=C(O)C(F)(F)F (stereo not given)	10.64
CC(C)NC1CCN(CCc2ccc3c(c2)CCO3)CC1	56.74
COc1ccccc1N1CCC(CNCc2cccc(O)c2)C1 (stereo not given)	38.06
CN1C(=O)C2(CC(=O)Nc3[nH]ncc32)c2cc(F)ccc21 (stereo not given)	1.042
O=S(=O)(Nc1c(F)cccc1N1CCCC1)c1cncc(F)c1	35.26

SMILES	Percent Effect [%]
CC(C)C1SCC(=O)Nc2c1c(O)nn2C1CCCCC1 (stereo not given)	13.37
NC1(c2nc(-c3cccs3)cc(=O)[nH]2)CCCCC1	-54.45
CCOc1cccc2c1OCC(=O)N(c1ccc3c(c1)OCO3)C2	-8.978
Cc1nn2c(N3CCC(C(N)=O)CC3)cc(-c3ccccc3)nc2c1C	21.25
COc1ccc(OC)c(C2CC(=O)Nc3nc(N4CCOCC4)sc32)c1 (stereo not given)	77.37
Cc1cc(C(C)(O)CNC(=O)OC(C)(C)C)c(C)o1 (stereo not given)	14.94
COC(=O)Cn1c(=O)nc2n1C(=O)N(c1cccc(C)c1)C2	2.841
Cc1cc(=O)[nH]c(NC2CCN(S(=O)(=O)c3ccccc3)CC2)n1	26.85
CC(C)c1cc(CN2CCC(N)CC2)no1	-17.69
O=C(c1cc(C2CCCCC2)no1)N1C[C@H]2C[C@H](O)C[C@H]2C1	24.89
Cc1nc(C)n(CC2CCCN(Cc3cccnc3)C2)n1 (stereo not given)	6.124
CC(C)C[C@@H]1N[C@H](C(=O)NC(C)C)Cc2c[nH]c3cccc1c23	22.96
Cc1cc2[nH]c(O)nc2cc1NCc1ccccc1	38.01
Cc1noc(NCc2ccc(F)cc2)n1	-8.844
O=S(=O)(c1ccc(-c2cnco2)cc1)N1CCCC2(CCNCC2)CC1	-3.285
Cc1nc(CCNC(=O)NCc2cccc(N(C)C)n2)cs1	-57.29
O=C(c1cncs1)N1CCCC1c1ccn[nH]1 (stereo not given)	104.4
Cc1cccc(OC2CCN(C(=O)Cn3ccc4ccccc43)CC2)n1	59.2
Fc1ccccc1-c1cccc(C2CCCN(C3CCOCC3)C2)n1 (stereo not given)	36.89
CC(C)c1cc(C(=O)N2CCN(c3ccncc3)CC2)n(C)n1	12.8
CC(NC(=O)N1CCN(c2ncccn2)CC1)c1ccc(C#N)cc1 (stereo not given)	-12.2
Cc1noc(C)c1C(=O)N[C@@H]1CC[C@@H](Oc2ccccc2)[C@@H]1O	21.33
N#Cc1cn[nH]c1NCc1cc(Cl)cc(Cl)c1O	4.06
O=C(Nc1ccccc1)c1ccc(NCc2ccccc2CO)nn1	16.95
Cc1cc2ccccc2n1CCC(=O)N1CCCC2(CC1)CNC(=O)O2 (stereo not given)	-6.951
COCCN(C)C(C(=O)O)c1ccc(Cl)c(F)c1 (stereo not given)	-23.65
Cc1c(CN2CCOCC2)c(O)n(CCO)c(=O)c1C#N	-84.89

SMILES	Percent Effect [%]
CCS(=O)(=O)N1CCc2c(cccc2NC(=O)NCCOC)C1	16.78
CS(=O)(=O)NCCCNC(=O)c1cccc(-n2cccc2)c1	-24.26
Cn1cccc1C(=O)N1CC2(CCN(C(=O)c3cccnc3)C2)C1.O=C(O)C(F)(F)F	-3.792
O=C(NCCn1cnnc1C1CC1)c1c(O)cc(F)cc1F	-13.58
Cc1cnn(CC(C)NCc2csc(-c3cccs3)n2)c1 (stereo not given)	3.673
O=C(CCc1ccco1)N1CCC(Nc2cccnn2)CC1	-37.65
COc1ccc(-n2ccc(CNCc3ccc(OC)c(O)c3)n2)cc1	31.15
CCN(Cc1ccccc1)S(=O)(=O)C1CCS(=O)(=O)CC1	11.98
CC(=O)N1CCN(C(C)c2nnc(CC(C)C)o2)CC1 (stereo not given)	3.173
CC(C)NC(=O)[C@@]12CCO[C@@H]1CCN(Cc1ccc3c(c1)OCO3)C2.O=C(O)C(F)(F)F	-5.39
O=C(Cc1cccnc1)N1CC(Cc2nccc3cc[nH]c23)C1	4.598
CC(C)NC(=O)C1(Cc2ccccc2-c2cncnc2)CCCNC1 (stereo not given)	-1.5
CN1CCN([C@@H]2CN(C(=O)c3cc4cccc(F)c4[nH]3)C[C@H]2O)CC1	38.63
CCn1c(C2CCN(C(=O)c3cc(C4CC4)on3)CC2)nn(C)c1=O	4.422
Cc1cc(C(=O)N2CCc3c(CN(C)C(C)C)n[nH]c3C2)[nH]n1	21.29
O=C(C1CC1)N1CCC2(CCCN2Cc2ccc(F)cc2)CC1.O=C(O)C(F)(F)F	3.548
CCOC(=O)CCC(=O)N1CCC(CSCc2ccco2)CC1	59.48
COc1c(CC2CC(C(=O)O)=NO2)c(Br)c2c(c1OC)OCO2 (stereo not given)	14.91
COCCn1ccc2c(NC(=O)c3n[nH]c4c3CCC4)cccc21	61.23
CCOCCC1(CNC(=O)c2ccsc2)CCC1	23.41
N#Cc1ncn(CC(=O)Cc2c(F)cccc2Cl)n1	41.98
COCCN1CCC(NCc2c(C(C)C)nn(C)c2N(C)C)CC1	39.85
CN(CC(=O)Nc1ccon1)S(=O)(=O)c1cc(Cl)ccc1Cl	-21.56
CC1=C(C(=O)N2CCOC(Cc3cccc(C(F)(F)F)c3)C2)OCCO1 (stereo not given)	22.58
